Results reported in ChEMBL document CHEMBL3988442, “University of Dundee, Small-Polar-MMV Screening Library” (2021).
For some assays here: Entries with a potency or affinity are not part of this list.

Assays:
Parameters in all cases: scale not given: direction of the effect not stated beside the values
[1] = target: Protein translocase subunit SecA (Escherichia coli (strain K12)) (UniProt P10408); experiment: Assay to Identify E. coli SecA ATPase Inhibitors; format: functional; details: 30 µM
[2] = target: T1, Ubiquitin-activating enzyme e1, putative (Leishmania donovani (strain BPK282A1)) (UniProt E9BSI1); experiment: Leishmania donovani Ubiquitin Activating Enzyme (LdE1); format: functional; details: 30 µM
T1 sequence (whole entry): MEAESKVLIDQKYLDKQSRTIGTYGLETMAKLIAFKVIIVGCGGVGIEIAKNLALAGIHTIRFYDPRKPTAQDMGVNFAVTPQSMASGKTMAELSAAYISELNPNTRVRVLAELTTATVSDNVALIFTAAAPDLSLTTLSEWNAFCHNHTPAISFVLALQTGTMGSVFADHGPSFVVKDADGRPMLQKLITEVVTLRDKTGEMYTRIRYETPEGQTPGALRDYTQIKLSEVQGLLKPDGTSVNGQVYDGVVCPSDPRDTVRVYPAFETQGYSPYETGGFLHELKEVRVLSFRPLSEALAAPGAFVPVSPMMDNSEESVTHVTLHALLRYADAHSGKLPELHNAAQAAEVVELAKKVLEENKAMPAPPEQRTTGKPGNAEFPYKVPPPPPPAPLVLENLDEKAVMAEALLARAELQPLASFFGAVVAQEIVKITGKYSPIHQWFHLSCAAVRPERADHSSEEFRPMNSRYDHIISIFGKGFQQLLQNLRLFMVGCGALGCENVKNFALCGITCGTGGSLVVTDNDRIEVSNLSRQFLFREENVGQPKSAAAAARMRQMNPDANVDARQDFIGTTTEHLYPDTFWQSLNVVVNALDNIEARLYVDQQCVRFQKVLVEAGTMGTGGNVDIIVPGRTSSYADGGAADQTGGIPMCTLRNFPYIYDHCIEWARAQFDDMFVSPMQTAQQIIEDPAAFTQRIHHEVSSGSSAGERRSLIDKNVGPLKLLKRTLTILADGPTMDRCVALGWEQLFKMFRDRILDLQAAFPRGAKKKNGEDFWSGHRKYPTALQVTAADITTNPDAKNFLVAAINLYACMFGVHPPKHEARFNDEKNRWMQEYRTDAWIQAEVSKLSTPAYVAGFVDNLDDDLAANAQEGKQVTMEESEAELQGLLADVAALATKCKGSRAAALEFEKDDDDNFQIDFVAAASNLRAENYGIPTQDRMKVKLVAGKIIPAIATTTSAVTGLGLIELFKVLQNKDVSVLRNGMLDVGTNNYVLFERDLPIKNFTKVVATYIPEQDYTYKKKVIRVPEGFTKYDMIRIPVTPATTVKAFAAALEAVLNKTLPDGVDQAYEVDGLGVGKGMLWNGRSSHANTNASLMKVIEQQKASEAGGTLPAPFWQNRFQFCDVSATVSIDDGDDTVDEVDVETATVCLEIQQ

[3] = target: AMP-activated protein kinase, AMPK (Homo sapiens) (UniProt P54646+O43741+P54619+Q9UGJ0+Q9Y478+Q13131+Q9UGI9); experiment: AMP-dependent Kinase enzyme assay. An in vitro enzyme assay that detects ADP turnover that is directly proportional to AMPK activity. This uses naive AMPK that is activated during the assay with MK-8722; format: functional; details: 30 µM
[4] = target: Sialic acid-binding Ig-like lectin 9 (Homo sapiens) (UniProt Q9Y336); experiment: Hs-Siglec9 ALPHAscreen SOP 20170721; details: 10 µM
Chain of Sialic acid-binding Ig-like lectin 9 (Homo sapiens) (Q9Y336 whole entry): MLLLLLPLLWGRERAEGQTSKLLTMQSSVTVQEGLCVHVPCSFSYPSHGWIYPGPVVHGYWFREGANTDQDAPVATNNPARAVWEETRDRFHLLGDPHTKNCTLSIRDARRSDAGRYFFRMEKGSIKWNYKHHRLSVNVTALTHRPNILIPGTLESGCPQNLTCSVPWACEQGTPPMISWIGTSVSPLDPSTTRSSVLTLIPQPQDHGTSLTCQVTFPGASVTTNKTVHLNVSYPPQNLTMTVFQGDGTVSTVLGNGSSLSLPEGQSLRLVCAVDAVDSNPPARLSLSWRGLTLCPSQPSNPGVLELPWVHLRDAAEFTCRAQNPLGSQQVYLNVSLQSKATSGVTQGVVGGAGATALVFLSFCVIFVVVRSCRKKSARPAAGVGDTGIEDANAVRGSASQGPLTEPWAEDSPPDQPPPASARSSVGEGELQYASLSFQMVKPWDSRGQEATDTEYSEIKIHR

[5] = test system: Trypanosoma cruzi; experiment: Trypanosoma cruzi phosphomannomutase and mannose-1-phosphate guanylyltransferase assay; format: functional; details: 10 µM
[6] = target: T2, Arginase-2, mitochondrial (Homo sapiens) (UniProt P78540); experiment: in vitro enzyme assay to detect the production of urea directly proportional to the activity of Arginase II; format: functional; details: 33.3 µM; note: in the data most compounds retested in dose-response had high values
T2 sequence (whole entry): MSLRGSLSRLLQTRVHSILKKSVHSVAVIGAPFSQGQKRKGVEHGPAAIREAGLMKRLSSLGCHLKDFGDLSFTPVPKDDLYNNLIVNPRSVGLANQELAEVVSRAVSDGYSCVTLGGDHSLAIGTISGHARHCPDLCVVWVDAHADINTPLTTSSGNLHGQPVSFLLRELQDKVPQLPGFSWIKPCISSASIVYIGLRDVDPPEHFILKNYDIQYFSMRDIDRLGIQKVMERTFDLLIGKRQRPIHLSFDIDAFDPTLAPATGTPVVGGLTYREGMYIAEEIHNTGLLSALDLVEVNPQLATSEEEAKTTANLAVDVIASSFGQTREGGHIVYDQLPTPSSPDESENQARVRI

[7] = target: T3, Proteasome subunit beta (Trypanosoma cruzi) (UniProt O96673); experiment: Trypanosoma cruzi proteasome chymotrypsin-like activity (TcProtChymo) assay.; note: in the data most compounds retested in dose-response had high values; format: functional; details: 9.37 µM
T3 sequence (whole entry): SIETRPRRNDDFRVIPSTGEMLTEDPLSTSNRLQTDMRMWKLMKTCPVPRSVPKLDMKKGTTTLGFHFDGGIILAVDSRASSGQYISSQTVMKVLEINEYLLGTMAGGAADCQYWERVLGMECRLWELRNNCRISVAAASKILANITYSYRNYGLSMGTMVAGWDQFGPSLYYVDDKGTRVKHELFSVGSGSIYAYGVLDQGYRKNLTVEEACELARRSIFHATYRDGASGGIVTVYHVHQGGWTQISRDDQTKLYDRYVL

[8] = species: Homo sapiens; experiment: To identify inhibition of the IFN signalling (Jak-Stat) pathway via expression of an eGFP reporter gene under the control of an IFN-stimulated response element (ISRE) containing MxA promoter.; format: functional; details: 30 µM
[9] = target: T4, Tyrosyl-tRNA synthetase, putative (Trypanosoma cruzi (strain CL Brener)) (UniProt Q4DSP6); experiment: Trypanosoma cruzi tyrosyl tRNA synthetase (TcYRS) _High Tyrosine SOP; format: functional; details: 30 µM; note: in the data most compounds retested in dose-response had high values
T4 sequence (whole entry): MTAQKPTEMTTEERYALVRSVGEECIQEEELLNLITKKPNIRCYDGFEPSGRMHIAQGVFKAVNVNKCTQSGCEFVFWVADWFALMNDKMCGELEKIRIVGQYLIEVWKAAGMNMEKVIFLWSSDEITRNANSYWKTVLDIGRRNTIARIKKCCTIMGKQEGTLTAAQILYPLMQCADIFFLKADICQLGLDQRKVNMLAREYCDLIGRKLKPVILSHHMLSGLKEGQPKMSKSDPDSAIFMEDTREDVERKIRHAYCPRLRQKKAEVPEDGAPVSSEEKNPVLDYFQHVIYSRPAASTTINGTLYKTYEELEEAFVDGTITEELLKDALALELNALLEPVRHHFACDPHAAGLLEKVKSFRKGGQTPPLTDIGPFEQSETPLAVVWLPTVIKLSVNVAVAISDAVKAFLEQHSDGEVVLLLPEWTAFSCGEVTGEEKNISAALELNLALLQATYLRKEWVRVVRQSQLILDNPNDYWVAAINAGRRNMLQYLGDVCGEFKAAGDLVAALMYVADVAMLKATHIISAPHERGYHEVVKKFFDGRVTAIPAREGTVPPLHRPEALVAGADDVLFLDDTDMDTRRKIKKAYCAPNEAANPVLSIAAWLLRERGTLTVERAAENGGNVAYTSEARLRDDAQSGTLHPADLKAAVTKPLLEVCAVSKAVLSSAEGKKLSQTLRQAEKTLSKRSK

[10] = target: T4, Tyrosyl-tRNA synthetase, putative (Trypanosoma cruzi (strain CL Brener)); experiment: Trypanosoma cruzi tyrosyl tRNA synthetase (TcYRS) SOP; format: functional; details: 30 µM
[11] = target: Chromo domain-containing protein 1 (Saccharomyces cerevisiae (strain ATCC 204508 / S288c) (Baker's yeast)) (UniProt P32657); experiment: ScCHD-1 Enzyme Inhibition Assay; format: functional; details: 30 µM; note: in the data most compounds retested in dose-response had high values
Chain of Chromo domain-containing protein 1 (Saccharomyces cerevisiae (strain ATCC 204508 / S288c) (Baker's yeast)) (P32657 whole entry, the tested form may be a part): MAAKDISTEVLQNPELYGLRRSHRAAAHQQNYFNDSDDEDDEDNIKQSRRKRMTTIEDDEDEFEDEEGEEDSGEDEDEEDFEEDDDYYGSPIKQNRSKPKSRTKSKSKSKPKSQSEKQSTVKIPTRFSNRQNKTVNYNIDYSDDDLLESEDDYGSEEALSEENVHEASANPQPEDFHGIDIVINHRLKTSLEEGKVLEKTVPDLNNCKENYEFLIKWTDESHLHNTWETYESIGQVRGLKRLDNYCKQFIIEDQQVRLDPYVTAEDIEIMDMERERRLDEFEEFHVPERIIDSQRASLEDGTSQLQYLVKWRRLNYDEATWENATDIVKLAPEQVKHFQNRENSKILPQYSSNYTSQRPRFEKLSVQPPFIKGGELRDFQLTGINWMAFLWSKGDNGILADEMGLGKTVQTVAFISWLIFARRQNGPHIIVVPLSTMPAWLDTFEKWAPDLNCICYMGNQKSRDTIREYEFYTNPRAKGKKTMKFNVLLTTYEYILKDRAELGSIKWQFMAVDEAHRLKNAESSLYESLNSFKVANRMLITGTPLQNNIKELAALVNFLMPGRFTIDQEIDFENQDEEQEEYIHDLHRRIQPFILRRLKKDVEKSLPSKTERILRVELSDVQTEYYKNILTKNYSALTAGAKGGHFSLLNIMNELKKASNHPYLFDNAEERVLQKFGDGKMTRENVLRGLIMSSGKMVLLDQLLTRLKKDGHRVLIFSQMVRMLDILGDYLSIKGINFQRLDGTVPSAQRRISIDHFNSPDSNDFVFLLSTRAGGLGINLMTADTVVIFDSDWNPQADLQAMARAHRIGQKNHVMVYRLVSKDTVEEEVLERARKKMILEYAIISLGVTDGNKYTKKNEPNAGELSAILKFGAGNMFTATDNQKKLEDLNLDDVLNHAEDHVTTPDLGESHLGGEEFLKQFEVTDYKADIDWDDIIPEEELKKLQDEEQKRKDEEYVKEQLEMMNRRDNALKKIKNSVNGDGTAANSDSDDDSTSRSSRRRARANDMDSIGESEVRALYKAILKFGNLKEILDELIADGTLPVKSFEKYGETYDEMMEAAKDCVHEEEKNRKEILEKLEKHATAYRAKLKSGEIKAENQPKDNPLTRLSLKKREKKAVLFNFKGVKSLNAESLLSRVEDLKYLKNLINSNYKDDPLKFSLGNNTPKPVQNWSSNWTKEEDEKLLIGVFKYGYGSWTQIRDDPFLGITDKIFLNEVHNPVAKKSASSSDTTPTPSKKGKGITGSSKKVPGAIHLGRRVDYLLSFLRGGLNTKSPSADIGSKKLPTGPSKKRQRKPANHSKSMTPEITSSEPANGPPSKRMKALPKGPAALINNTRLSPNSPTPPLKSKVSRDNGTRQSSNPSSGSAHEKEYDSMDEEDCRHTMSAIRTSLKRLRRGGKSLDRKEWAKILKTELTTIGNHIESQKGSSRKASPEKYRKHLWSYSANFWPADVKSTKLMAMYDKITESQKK

Chain of Protein translocase subunit SecA (Escherichia coli (strain K12)) (P10408 whole entry): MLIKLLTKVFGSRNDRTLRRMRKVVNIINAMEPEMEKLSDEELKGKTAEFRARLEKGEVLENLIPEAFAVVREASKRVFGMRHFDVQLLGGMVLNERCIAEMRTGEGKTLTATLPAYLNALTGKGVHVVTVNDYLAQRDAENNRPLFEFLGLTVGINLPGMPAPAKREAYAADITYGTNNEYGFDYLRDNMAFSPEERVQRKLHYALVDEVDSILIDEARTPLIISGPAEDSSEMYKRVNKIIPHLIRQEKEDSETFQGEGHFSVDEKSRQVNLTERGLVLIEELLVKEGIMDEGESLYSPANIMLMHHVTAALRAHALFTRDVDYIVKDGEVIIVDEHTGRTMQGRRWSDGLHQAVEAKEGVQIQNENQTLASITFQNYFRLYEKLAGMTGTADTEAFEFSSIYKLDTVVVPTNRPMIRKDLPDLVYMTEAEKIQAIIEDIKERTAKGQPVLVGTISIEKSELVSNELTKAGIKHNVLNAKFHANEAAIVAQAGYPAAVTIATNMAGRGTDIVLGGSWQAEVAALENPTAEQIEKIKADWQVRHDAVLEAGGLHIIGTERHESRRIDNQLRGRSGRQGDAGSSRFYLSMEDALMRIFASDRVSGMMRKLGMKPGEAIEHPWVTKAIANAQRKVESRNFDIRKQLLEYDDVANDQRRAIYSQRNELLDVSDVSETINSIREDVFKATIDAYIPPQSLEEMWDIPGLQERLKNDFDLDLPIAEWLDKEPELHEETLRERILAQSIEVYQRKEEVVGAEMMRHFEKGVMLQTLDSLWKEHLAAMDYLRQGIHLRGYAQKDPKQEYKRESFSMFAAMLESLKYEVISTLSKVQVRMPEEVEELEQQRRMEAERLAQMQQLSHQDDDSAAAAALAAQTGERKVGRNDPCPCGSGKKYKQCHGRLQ

| SMILES | Percent Effect [1] | Percent Effect [2] | Percent Effect [3] | Percent Effect [4] | Percent Effect [5] | Percent Effect [6] | Percent Effect [7] | Percent Effect [8] | Percent Effect [9] | Percent Effect [10] | Percent Effect [11] |
| --- | --- | --- | --- | --- | --- | --- | --- | --- | --- | --- | --- |
| CCCS(=O)(=O)NC(C)C(=O)NCc1ccc(N2CCCC2)nc1 (configuration not stated) | -3.52% | 16.2% | -27.4% | -2.65% | -0.66% | -4.01% | 12.8% | 5.44% | 13.3% | 13.6% | -7.91% |
| Cc1nc2c(c(C)c1CC(=O)NCc1cccc(C#N)c1)c(=O)[nH]n2C | -4.87% | 7.79% | 6.32% | 0.967% | -4.21% | 1.9% | 1.05% | 31.2% | 2.86% | 11.8% | -1.91% |
| O=C(COC(=O)Cc1cccs1)NCc1cccc(NC(=O)C2CC2)c1 | -4.92% | 21.1% | 1.38% | -10.9% | -3.27% | -1.08% | 3.47% | 4.04% | 5.42% | 16.1% | -4.73% |
| CC(C(=O)NCCCN1CCCCCC1=O)n1cncn1 (configuration not stated) | -2.32% | 21.1% | -0.014% | -11.5% | -1.4% | -5.04% | 8.04% | 2.75% | 5.42% | 13.6% | -7.45% |
| Cc1cnc(CN(C)C2CCN(CCn3cc(C#N)cn3)C2)o1 (configuration not stated) | 2.65% | 16.2% | -13.3% | -2.11% | -7.83% | -2% | 21.4% | 6.73% | 3.45% | 11.1% | -2.79% |
| O=C(C1CC1)N1CCN(Cc2coc(-c3ccc(Cl)cc3)n2)CC1 | -5.03% | -7.79% | 1.6% | 13.9% | 8.8% | -1.42% | -3.38% | 43% | 3.88% | 0% | -5.59% |
| CC(=O)N1CCC(c2cncc(Oc3ccccc3)n2)CC1 | -10% | 0% | 9.22% | -2.36% | -4.33% | -1.17% | 8.19% | 14% | -1.06% | 3.85% | -3.75% |
| CCNC(=O)CCc1c(C)nc2cc(O)nn2c1C | -0.575% | 15.6% | -428% | 4.55% | 5.43% | 4.63% | 16.9% | 23.5% | 2.91% | 12.2% | -8.86% |
| O=C(NCCc1ccc(Cl)s1)NCc1nnc2n1CCC2 | -5.75% | 18.4% | -1.91% | -9.75% | -6.07% | -3.96% | 15.5% | 4.94% | 4.43% | 11.1% | -7.66% |
| O=C(NCCCc1ccncc1)C1CCCN(Cc2ccco2)C1 (configuration not stated) | -4.69% | 5.33% | 3.79% | -5.72% | -10.8% | 1.04% | 17.6% | 29.8% | -1.64% | 6.17% | -7.2% |
| CCN1CCN(CC(O)c2ccc(OC(F)(F)F)cc2)CC1 (configuration not stated) | -9.59% | 16.2% | -17.6% | 27.4% | 9.34% | -19.6% | 9.73% | 0.571% | 6.4% | 18.5% | -20.3% |
| CC(=O)N1CCCN(C(=O)CCc2c(C)noc2C)CC1 | -5.5% | 18.4% | -6.52% | -3.87% | 3.95% | 0.766% | 9.52% | 9.31% | 8.33% | 19.5% | -11.2% |
| CN(C)C(=O)N1CCN(Cc2nnc(C(C)(C)C)o2)CC1 | -0.665% | -5.41% | 0.51% | 3.54% | 0% | 1.91% | 1.55% | -1.07% | -1.59% | 0% | -0.0145% |
| Cc1ncsc1C(=O)NC1CCN(CC(=O)N(C)c2ccccc2)CC1 | -6.03% | 18.4% | -4.03% | 6.55% | -0.654% | -0.719% | 3.3% | 1.23% | 10.3% | 18.5% | 2.33% |
| O=C(COc1coc(CN2CCCCC2)cc1=O)NCc1ccccc1 | -1.81% | 7.89% | 6.63% | 2.03% | -4.38% | -4.73% | 18.5% | -0.295% | 4.25% | 10.4% | -5.41% |
| O=C1c2cnc(N3CCOCC3)nc2CN1c1ccc2c(c1)OCO2 | -4.88% | 7.79% | 1.53% | 6.09% | 2.26% | -5.52% | 14.5% | -11.1% | 9.68% | 21% | 0.201% |
| CC(C)CNC(=O)Nc1ccc(CN2CCOC2=O)cc1 | -6.23% | -15.3% | -5.54% | 6.22% | -2.23% | 0.442% | 12.8% | 25.7% | -7.37% | -25.6% | -1.07% |
| Cn1cc(C2CC(=O)NC23CCN(CC2CC2)CC3)cn1 (configuration not stated) | -4.62% | 5.33% | -4.75% | 13.8% | 2.32% | 4.12% | 10.1% | 0.353% | 1.04% | 10% | -6.87% |
| Cc1nn(C)c(Cl)c1CNCc1cccnc1N1CCN(C)CC1 | -3.92% | 13.2% | 2.58% | 7% | 2.24% | -5.92% | 17.4% | 4.03% | 3.19% | 18.2% | -6.12% |
| CN(C)C(=O)CN1CCCCC1c1nc(N)ncc1-c1cccc(F)c1 (configuration not stated) | -4.39% | 21.3% | 1.75% | -10.4% | 5.12% | -4.43% | 17.9% | 6.49% | 4.25% | 14.1% | -4.14% |
| CCNC(=O)C1CCN(Cc2csc(-c3ccc(C)o3)n2)CC1 | -0.895% | 11.4% | 2.01% | 2.17% | 2.97% | 1.5% | 14.1% | 27.6% | 7.29% | 20.2% | -26.4% |
| OCC1CCCN1c1cc(NCCNc2ccccn2)ncn1 (configuration not stated) | -3.44% | 5.48% | -4.46% | -5.01% | 1.18% | 3.64% | 20.4% | 22.1% | 2.15% | 10% | -7.12% |
